# “And” between values parts separate entries of the source, which are not always exact repeats. Equal values may be shown once. Among all 220,000 compounds or so, about 2,000 (0.91%) were called active. Roughly 2% stayed inconclusive and do not appear here. Only a sample is shown. Potency and affinity values are given separately. A number with no mark means an inactive call. No stated cut-off is given here; in the data, inconclusive means inhibition above about 80% without an active follow-up result; inactive means below that; test concentration not stated here.
# Test: M. tuberculosis H37Rv growth inhibitors, H37Rv strain (AID 1626);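 further: bacteria incubated seven days before Alamar blue readout; 0% = bacteria only wells and 100% = bacteria with antibiotic wells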
# Settings: active compounds read high, concentration not given here
row,Structure (SMILES),inhibition
1,O=C(O)c1ccc(-c2noc(-c3cccc(F)c3)n2)cc1,-9.57%
2,COc1ccc2[nH]c(=O)c(CN(CCCN3CCOCC3)C(=O)NCc3ccccc3)cc2c1,6.13%
3,COc1cc(NC(=O)CSc2nnc(Cn3nnc4ccccc43)n2C)cc(OC)c1,3.53%
4,CCCCN(C)CCC(=O)Nc1ccc(OC)cc1OC,-13.6%
5,Cc1ccccc1Nc1cc(C(=O)NCC2CCCO2)c2ccccc2n1 (stereo unspecified),5.9%
6,CCOC(=O)N1CCN(C(=S)Nc2cccc(C)c2)CC1,-4.85%
7,COc1ccc(C(=O)Nc2ccc(NC(=O)c3cccs3)cc2)cc1Cl,-14.7%
8,CC(=O)Nc1ccc(C(=O)N/N=C/c2ccc(F)cc2)cc1,7.2%
9,Cc1ccsc1C(C(=O)NC1CCCCC1)N(C(=O)c1csnn1)C1CC1 (stereo unspecified),-8.93%
10,COC(=O)CSc1nc(-c2ccccc2)nc2ccccc12,5.34%
11,COC(=O)CSc1cnc2ccccc2n1,-1.39%
12,Cc1ccc(-n2c(C)nn(CCOc3ccccc3)c2=O)cc1,6.33%
13,CN(C)C(/C=C/Nc1cccc([N+](=O)[O-])c1)=C(C#N)C#N,-7.29%
14,CCN(CC)c1nc(Oc2ccc(=O)[nH]n2)nc(N2CCOCC2)n1,0.81%
15,Cc1ccccc1NC(=O)NC(C)(C)CC(C)(C)C,-4.38%
16,COc1cccc(C(C(=O)NC(C)(C)C)N(CC(C)C)C(=O)CCC(=O)Nc2cc(C)on2)c1OC (stereo unspecified),-4.52%
17,O=C(c1ccc(NC2=NC3CS(=O)(=O)CC3S2)cc1)N1CCN(C(=O)c2ccco2)CC1 (stereo unspecified),-2.98%
18,OCC1(Cc2cccc(C(F)(F)F)c2)CCN(Cc2cc(F)cc(F)c2)CC1,1.35%
19,Cc1ccc(-n2cc(CN3CCC(CO)(Cc4ccccc4)CC3)cn2)cc1,0.885%
20,O=C(CCN1C(=O)c2ccccc2C1=O)C1=NN[C@@H]2C(=O)N(c3ccc4c(c3)OCO4)C(=O)[C@H]12,-4.07%
21,COc1ccc(CN(CC2CCCO2)C(=O)c2cc3sccc3n2C)c(OC)c1 (stereo unspecified),-12%
22,CC1(C)Cc2c(sc3c2c(=O)n(-c2cccc(Cl)c2)c(=O)n3CC(N)=O)CO1,-12.2%
23,CCOC(=O)C1=CN(Cc2ccc(OC)cc2)C=C(C(=O)OCC)C1c1cccs1,-0.52%
24,Cc1cc(Nc2ccc(C)c(Cl)c2)nc(N2CCOCC2)n1,12.8%

row,Structure (SMILES),inhibition
1,Cc1cc(C(=O)Nc2ccc3c(c2)OCCO3)c2ccccc2n1,-3.31%
2,O=C(Nc1ccc2c(c1)OCCO2)c1ccccc1F,6.75%
3,O=C(Nc1ccc2oc(-c3ccccc3Cl)nc2c1)c1ncn[nH]1,6.26%
4,Cc1[nH]nc(NNC(=O)c2ccccc2)c1[N+](=O)[O-],-6.74%
5,O=C1NC(=O)N(c2ccccc2)C(=O)/C1=C\C=C\c1ccccc1,-3.04%
6,O=C1NC(=O)N(c2ccccc2)C(=O)/C1=C/C=C/c1ccco1,-5.19%
7,CN1C(=O)OC2(C)CCc3ccccc3C12C (stereo unspecified),-7.1%
8,Cc1cc(NCCO)nc(-n2nc(C)cc2C)n1,8.23%
9,CNc1nc(C)nc(-n2nc(C)cc2C)n1,6.41%
10,Cc1ccccc1Nc1nc(N)nc(CCl)n1,77.4%
11,CC(=O)c1nnn(-c2nc(N)nc(N(c3ccccc3)c3ccccc3)n2)c1C,3%
12,Cc1cc(C)n(-c2nc(N(C)C)nc(N(C)C)n2)n1,-2.29%
13,Cc1cc(C)n(-c2nc(C)nc(N)n2)n1,-4.82%
14,CC(C)Nc1nc(NC(C)C)nc(Nn2cnnc2)n1,-7.25%
15,Cc1cc(C)n(-c2nc(Nc3ccccc3)nc(-n3nc(C)cc3C)n2)n1,-2.93%
16,CCC1CCc2c(sc(NC(=O)C3c4ccccc4Oc4ccccc43)c2C(N)=O)C1 (stereo unspecified),5.29%
17,O=C(NC(=S)NCC1CCCO1)c1ccc(Cl)cc1 (stereo unspecified),2.47%
18,O=C(NCc1ccccc1)c1onc(CSc2ccccc2)c1C(=O)NCC1CC1,-10.4%
19,CC(C)c1nnc(NC(=O)CSc2nnc(-c3ccco3)o2)s1,-0.02%
20,O=C(Cn1c(=O)n(-c2ccccc2)c(=O)c2sccc21)NCc1ccccc1,-8%
21,CN(C)S(=O)(=O)c1cccc(C(=O)NCC2CCCO2)c1 (stereo unspecified),4.28%
22,CC(=O)c1c(C)[nH]c(C(=O)NCc2cccc(Cl)c2)c1C,-6.84%
23,Cc1nnc(Sc2cc(C(=O)NCc3ccco3)c3ccccc3n2)s1,0.09%
24,Cc1cc(C)n(-c2nnc(NCc3ccc(Cl)cc3)nn2)n1,8.99%

row,Structure (SMILES),inhibition
1,CCCCNc1nc(-c2ccccc2)nc(-n2ccnc2)n1,1.24%
2,Cc1cc(C)n(-c2nnc(NC(C)(C)C)nn2)n1,-8.78%
3,CC(C)Nc1nc(-c2ccccc2)nc(-n2ccnc2)n1,8.64%
4,Cc1sc2nc(CN3CCCC3)nc(N3CCN(C(=O)c4ccco4)CC3)c2c1C,-1.07%
5,Cc1ccccc1CC1(CO)CCCN(Cc2ccc(C#CC(C)(C)O)cc2)C1 (stereo unspecified),8.42%
6,COc1cccc(CN2CCC(C(=O)N3CCN(c4ccccc4F)CC3)CC2)c1,-8.97%
7,CCOC(=O)c1cccc(NC(=O)N[C@@H](C)C(=O)OC)c1,-9.35%
8,CC(=O)c1ccc(-n2cc(-c3ccc(C(C)(C)C)cc3)[n+]3c2SCCC3)cc1,40.7%
9,COc1ccc(-c2cn(-c3ccc(Br)cc3)c3[n+]2CCS3)cc1,5.88%
10,N#Cc1c(/N=C/C=C/c2ccccc2)sc2c1CCCC2,-4.34%
11,Cc1cccc(OCC2=NS(=O)(=O)c3ccccc3N2)c1,-21.3%
12,CCCCOC(=O)c1ccc(NC(=O)CSc2nncn2C)cc1,53.2%
13,Cn1nnnc1SCC(=O)Nc1ccccc1-c1ccccc1,36.5%
14,Cn1nnnc1SCC(=O)Nc1ccc(Oc2ccccc2)cc1,57.4%
15,Cc1cc(C)nc(SCC(=O)Nc2nc(-c3ccccc3)c(-c3ccccc3)o2)n1,5.45%
16,CCOC(=O)c1ccc(NC(=O)CSc2nnnn2CCCO)cc1,68.7%
17,COc1ccc(NC(=O)CSc2nnnn2C)cc1,-5.32%
18,CCOC(=O)c1oc2ccc(S(=O)(=O)Nc3ccc4c(c3)n(C)c(=O)n4C)cc2c1C,-1.98%
19,O=C1CCCC2=C1C(c1ccsc1)CC(=O)N2c1ccccc1F (stereo unspecified),-5.2%
20,CCN(CC)CCCNC(=O)c1ccccc1C,-9.77%
21,O=C(c1ccccc1)N1CCC2(CC1)OCCO2,-4.39%
22,CCN=C1SC(C(=O)Nc2cccc(Cl)c2)CC(=O)N1CC (stereo unspecified),2.07%
23,O=C(c1cc2nc(-c3ccccc3)cc(-c3ccccc3)n2n1)N1CCCC1,-3%
24,CN1CCN(C(=O)c2cc3nc(-c4ccccc4)cc(-c4ccccc4)n3n2)CC1,4.38%

row,Structure (SMILES),inhibition
1,CCCCn1c(=O)c(CCC(=O)OCC(=O)NC(=O)NCCC(C)C)nc2ccccc21,-5.41%
2,On1nnc2ccc(C(F)(F)F)cc21,0.915%
3,S=C1NC2=C(CCCC2)C2(CCCCC2)N1,3.82%
4,Cc1cccc(C)c1OCc1nc2ccccc2[nH]1,-5.31%
5,N=c1n(CCN2CCOCC2)c2ccccc2n1CC(=O)c1ccc(Cl)c(Cl)c1,17.4%
6,N=c1n(CCN2CCCCC2)c2ccccc2n1CC(O)c1ccc(Cl)c(Cl)c1 (stereo unspecified),57.5%
7,Cc1ccc2nc(/C(C#N)=C/c3ccc(-c4cccc([N+](=O)[O-])c4)o3)[nH]c2c1,1.74%
8,N#C/C(=C\c1ccc(OC(=O)c2cccs2)cc1)c1nc2ccccc2[nH]1,28.1%
9,N#C/C(=C\c1ccc(OC(=O)c2ccc(Br)s2)cc1)c1nc2ccccc2[nH]1,66.1%
10,Cc1ccc2nc(/C(C#N)=C\c3cc(O)ccc3[N+](=O)[O-])[nH]c2c1,-7.37%
11,CN(Cc1nc(Cc2cccc(C(F)(F)F)c2)no1)C1CC(C)(C)NC(C)(C)C1,4.06%
12,COc1ccc(C(=O)NCC(=O)OCC(=O)NCCC2=CCCCC2)cc1,1.25%
13,CCN(CC)S(=O)(=O)c1ccc(-c2nnc(SCC(N)=O)n2CC)cc1,-3.31%
14,CSc1ncc(CO)n1Cc1ccccc1,-4.14%
15,O=C(O)c1ccc(CS(=O)(=O)Cc2ccccc2F)o1,-18.6%
16,COc1ccc(-c2[nH]ncc2CN2CCCN(c3ccccc3)CC2)c(F)c1,-1.64%
17,COc1ccc(-c2[nH]ncc2CN2CCN(c3ccc(F)cc3)CC2)cc1,-12.3%
18,Cn1cnc([N+](=O)[O-])c1Nc1cccc(O)c1,-3.69%
19,CC(=O)CSc1nc2ccc(Nc3nc(N4CCOCC4)nc(N4CCOCC4)n3)cc2s1,4.02%
20,COc1ccc(Nc2nc(NCc3ccco3)nc(N3CCOCC3)n2)cc1,-1.04%
21,O=C(CSc1nc2ccc(Nc3nc(N4CCCC4)nc(N4CCCC4)n3)cc2s1)NCc1ccco1,68.7%
22,Cc1cccc(Nc2nc(NCc3ccco3)nc(N3CCOCC3)n2)c1,-1.15%
23,O=C(Cn1c[n+](CC(=O)c2ccc([N+](=O)[O-])cc2)cn1)c1ccc([N+](=O)[O-])cc1,-5.51% and -5.64%
24,O=C(Cn1cc[n+](Cc2ccccc2)c1)c1ccc([N+](=O)[O-])cc1,14%

# Reference: PubChem BioAssay AID1626 (SRMLSC, 2009)
